Results on eleven compounds are retold here after ChEMBL document CHEMBL3988442, “University of Dundee, Small-Polar-MMV Screening Library” (2021).

For some of these results: Entries with a potency or affinity are not part of this list.

Parameters in all cases: scale not given: direction of the effect not stated beside the values
For experiment [1], the target named is Protein translocase subunit SecA (Escherichia coli (strain K12)) (UniProt P10408). The experiment is described as follows: Assay to Identify E. coli SecA ATPase Inhibitors. As to conditions: 30 µM. The format is functional.
Sequence of Protein translocase subunit SecA (Escherichia coli (strain K12)) (P10408 whole entry): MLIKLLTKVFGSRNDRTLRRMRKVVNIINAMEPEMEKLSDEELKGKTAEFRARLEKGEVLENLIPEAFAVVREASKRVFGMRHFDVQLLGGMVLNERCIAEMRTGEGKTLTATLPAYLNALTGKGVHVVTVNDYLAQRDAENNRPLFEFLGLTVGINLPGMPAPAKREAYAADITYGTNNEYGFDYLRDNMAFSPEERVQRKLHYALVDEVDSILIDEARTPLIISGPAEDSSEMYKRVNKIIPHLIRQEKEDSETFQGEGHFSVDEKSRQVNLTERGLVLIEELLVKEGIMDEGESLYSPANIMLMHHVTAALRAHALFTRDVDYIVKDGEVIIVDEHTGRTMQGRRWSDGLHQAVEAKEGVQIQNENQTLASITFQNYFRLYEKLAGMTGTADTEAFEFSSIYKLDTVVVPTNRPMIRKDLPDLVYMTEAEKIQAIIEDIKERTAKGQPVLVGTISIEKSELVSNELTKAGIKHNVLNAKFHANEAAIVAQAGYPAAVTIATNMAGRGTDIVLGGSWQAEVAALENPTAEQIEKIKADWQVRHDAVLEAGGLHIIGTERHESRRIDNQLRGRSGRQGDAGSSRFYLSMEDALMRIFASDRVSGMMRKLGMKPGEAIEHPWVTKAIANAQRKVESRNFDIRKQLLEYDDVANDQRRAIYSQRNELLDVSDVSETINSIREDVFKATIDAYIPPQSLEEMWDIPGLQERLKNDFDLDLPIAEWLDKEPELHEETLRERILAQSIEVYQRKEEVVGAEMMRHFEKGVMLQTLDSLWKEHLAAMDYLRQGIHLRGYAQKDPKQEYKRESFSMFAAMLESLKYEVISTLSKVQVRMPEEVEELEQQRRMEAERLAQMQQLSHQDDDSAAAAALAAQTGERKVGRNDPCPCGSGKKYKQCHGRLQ
Experiment [2] deals with T1, Ubiquitin-activating enzyme e1, putative (Leishmania donovani (strain BPK282A1)) (UniProt E9BSI1).
T1 sequence (whole entry): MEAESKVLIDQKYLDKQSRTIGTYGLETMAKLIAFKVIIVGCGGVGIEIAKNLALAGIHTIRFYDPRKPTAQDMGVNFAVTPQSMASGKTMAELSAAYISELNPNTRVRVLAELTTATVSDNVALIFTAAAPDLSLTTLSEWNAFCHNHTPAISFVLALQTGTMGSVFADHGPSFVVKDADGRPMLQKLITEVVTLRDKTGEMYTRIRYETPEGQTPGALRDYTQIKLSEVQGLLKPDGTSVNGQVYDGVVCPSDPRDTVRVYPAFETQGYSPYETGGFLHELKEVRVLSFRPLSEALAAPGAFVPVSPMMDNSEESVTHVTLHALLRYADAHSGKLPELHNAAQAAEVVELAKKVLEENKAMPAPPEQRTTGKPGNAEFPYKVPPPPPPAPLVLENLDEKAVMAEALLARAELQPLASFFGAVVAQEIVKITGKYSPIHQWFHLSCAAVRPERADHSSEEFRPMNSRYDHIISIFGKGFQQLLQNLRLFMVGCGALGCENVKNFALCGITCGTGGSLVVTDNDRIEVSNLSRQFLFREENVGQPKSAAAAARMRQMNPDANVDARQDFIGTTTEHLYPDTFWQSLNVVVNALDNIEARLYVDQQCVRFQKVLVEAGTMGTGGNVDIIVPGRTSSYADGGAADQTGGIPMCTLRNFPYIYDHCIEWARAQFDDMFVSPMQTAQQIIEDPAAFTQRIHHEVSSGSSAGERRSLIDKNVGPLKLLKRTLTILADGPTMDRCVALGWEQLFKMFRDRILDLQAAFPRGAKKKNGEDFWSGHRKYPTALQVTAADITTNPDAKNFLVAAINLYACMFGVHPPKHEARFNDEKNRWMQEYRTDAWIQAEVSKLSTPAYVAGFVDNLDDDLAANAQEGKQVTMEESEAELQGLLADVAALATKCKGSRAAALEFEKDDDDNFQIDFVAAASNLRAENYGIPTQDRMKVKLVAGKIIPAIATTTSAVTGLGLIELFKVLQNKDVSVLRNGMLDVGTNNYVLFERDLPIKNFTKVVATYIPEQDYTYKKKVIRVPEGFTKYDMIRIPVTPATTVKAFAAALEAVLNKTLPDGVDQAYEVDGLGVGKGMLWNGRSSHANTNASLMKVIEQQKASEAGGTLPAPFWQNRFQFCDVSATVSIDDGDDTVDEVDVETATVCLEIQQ
Kind of experiment: Leishmania donovani Ubiquitin Activating Enzyme (LdE1). The format is functional. Particulars: 30 µM.

In experiment [3] the target is AMP-activated protein kinase, AMPK (Homo sapiens) (UniProt P54646+O43741+P54619+Q9UGJ0+Q9Y478+Q13131+Q9UGI9). Kind of experiment: AMP-dependent Kinase enzyme assay. An in vitro enzyme assay that detects ADP turnover that is directly proportional to AMPK activity. This uses naive AMPK that is activated during the assay with MK-8722. As to conditions: 30 µM. It counts as functional.

The target in experiment [4] is Sialic acid-binding Ig-like lectin 9 (Homo sapiens) (UniProt Q9Y336). Kind of experiment: Hs-Siglec9 ALPHAscreen SOP 20170721. Particulars: 10 µM. Background: In Alpha technology, singlet oxygen from a donor bead excites a nearby acceptor bead.
Sequence of Sialic acid-binding Ig-like lectin 9 (Homo sapiens) (Q9Y336 whole entry): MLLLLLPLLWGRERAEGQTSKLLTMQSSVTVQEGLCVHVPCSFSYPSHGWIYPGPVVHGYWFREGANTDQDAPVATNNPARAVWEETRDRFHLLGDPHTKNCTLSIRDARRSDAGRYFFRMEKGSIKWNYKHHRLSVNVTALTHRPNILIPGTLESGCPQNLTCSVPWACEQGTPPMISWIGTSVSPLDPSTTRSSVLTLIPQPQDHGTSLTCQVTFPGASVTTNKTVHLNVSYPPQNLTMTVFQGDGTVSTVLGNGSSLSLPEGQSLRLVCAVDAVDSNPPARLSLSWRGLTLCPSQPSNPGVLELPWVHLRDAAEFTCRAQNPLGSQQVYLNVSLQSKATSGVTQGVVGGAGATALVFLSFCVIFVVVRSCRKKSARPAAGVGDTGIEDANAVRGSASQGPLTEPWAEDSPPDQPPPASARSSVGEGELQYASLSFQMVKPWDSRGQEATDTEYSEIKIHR
The test system of a further experiment is Trypanosoma cruzi. The experiment is described as follows: Trypanosoma cruzi phosphomannomutase and mannose-1-phosphate guanylyltransferase assay. The format is functional. Particulars: 10 µM.
Experiment [5] addresses T2, Arginase-2, mitochondrial (Homo sapiens) (UniProt P78540).
T2 sequence (whole entry): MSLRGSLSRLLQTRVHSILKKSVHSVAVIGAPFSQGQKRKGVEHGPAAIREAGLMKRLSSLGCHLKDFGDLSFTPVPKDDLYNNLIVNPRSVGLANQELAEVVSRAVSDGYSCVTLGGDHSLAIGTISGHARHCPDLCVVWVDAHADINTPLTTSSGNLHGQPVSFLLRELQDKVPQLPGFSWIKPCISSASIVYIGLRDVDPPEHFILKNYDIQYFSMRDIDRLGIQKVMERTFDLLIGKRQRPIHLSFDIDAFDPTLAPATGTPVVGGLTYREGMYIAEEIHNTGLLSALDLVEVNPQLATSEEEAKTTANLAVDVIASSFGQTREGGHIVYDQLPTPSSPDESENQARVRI
The experiment is described as follows: in vitro enzyme assay to detect the production of urea directly proportional to the activity of Arginase II. Also: in the data most compounds retested in dose-response had high values. The format is functional. Particulars: 33.3 µM.

Experiment [6] addresses T3, Proteasome subunit beta (Trypanosoma cruzi) (UniProt O96673).
T3 sequence (whole entry): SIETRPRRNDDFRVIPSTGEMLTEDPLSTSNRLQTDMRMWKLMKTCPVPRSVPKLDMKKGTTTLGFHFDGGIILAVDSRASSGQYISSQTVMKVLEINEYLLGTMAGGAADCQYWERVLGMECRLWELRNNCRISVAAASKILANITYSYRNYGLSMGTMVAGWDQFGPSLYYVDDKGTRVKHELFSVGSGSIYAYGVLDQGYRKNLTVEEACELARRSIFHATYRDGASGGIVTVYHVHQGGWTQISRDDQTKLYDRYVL
The experiment is described as follows: Trypanosoma cruzi proteasome chymotrypsin-like activity (TcProtChymo) assay. Also: in the data most compounds retested in dose-response had high values. Particulars: 9.37 µM. It counts as functional.

The species named for another experiment is Homo sapiens. The experiment is described as follows: To identify inhibition of the IFN signalling (Jak-Stat) pathway via expression of an eGFP reporter gene under the control of an IFN-stimulated response element (ISRE) containing MxA promoter. It counts as functional. As to conditions: 30 µM. On the technique in general: In a reporter assay the amount or activity of a reporter protein is the signal.

Experiment [7] has as its target T4, Tyrosyl-tRNA synthetase, putative (Trypanosoma cruzi (strain CL Brener)) (UniProt Q4DSP6).
T4 sequence (whole entry): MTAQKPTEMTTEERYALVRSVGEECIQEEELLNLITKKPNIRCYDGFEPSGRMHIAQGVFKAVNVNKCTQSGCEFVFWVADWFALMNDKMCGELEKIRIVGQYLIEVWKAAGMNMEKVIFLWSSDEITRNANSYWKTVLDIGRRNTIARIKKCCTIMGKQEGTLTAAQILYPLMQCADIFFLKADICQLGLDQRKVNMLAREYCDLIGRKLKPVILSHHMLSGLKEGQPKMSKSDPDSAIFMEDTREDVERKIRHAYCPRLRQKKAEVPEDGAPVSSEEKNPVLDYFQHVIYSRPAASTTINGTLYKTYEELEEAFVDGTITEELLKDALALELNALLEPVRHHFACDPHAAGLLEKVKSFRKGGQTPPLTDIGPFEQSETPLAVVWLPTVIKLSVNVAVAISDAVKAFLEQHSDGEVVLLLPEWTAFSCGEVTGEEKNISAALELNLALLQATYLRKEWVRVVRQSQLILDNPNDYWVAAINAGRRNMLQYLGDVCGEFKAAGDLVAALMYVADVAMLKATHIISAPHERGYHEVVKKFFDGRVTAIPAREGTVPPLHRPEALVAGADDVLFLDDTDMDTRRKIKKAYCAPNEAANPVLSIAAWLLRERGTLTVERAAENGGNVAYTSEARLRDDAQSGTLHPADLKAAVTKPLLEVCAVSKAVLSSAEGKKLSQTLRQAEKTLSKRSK
The experiment is described as follows: Trypanosoma cruzi tyrosyl tRNA synthetase (TcYRS) _High Tyrosine SOP. Also: in the data most compounds retested in dose-response had high values. The format is functional. As to conditions: 30 µM.

For experiment [8], the target named is T4, Tyrosyl-tRNA synthetase, putative (Trypanosoma cruzi (strain CL Brener)). Kind of experiment: Trypanosoma cruzi tyrosyl tRNA synthetase (TcYRS) SOP. It counts as functional. Particulars: 30 µM.
Experiment [9] concerns the target Chromo domain-containing protein 1 (Saccharomyces cerevisiae (strain ATCC 204508 / S288c) (Baker's yeast)) (UniProt P32657). Kind of experiment: ScCHD-1 Enzyme Inhibition Assay. Also: in the data most compounds retested in dose-response had high values. It counts as functional. Particulars: 30 µM.

Sequence of Chromo domain-containing protein 1 (Saccharomyces cerevisiae (strain ATCC 204508 / S288c) (Baker's yeast)) (P32657 whole entry, the tested form may be a part): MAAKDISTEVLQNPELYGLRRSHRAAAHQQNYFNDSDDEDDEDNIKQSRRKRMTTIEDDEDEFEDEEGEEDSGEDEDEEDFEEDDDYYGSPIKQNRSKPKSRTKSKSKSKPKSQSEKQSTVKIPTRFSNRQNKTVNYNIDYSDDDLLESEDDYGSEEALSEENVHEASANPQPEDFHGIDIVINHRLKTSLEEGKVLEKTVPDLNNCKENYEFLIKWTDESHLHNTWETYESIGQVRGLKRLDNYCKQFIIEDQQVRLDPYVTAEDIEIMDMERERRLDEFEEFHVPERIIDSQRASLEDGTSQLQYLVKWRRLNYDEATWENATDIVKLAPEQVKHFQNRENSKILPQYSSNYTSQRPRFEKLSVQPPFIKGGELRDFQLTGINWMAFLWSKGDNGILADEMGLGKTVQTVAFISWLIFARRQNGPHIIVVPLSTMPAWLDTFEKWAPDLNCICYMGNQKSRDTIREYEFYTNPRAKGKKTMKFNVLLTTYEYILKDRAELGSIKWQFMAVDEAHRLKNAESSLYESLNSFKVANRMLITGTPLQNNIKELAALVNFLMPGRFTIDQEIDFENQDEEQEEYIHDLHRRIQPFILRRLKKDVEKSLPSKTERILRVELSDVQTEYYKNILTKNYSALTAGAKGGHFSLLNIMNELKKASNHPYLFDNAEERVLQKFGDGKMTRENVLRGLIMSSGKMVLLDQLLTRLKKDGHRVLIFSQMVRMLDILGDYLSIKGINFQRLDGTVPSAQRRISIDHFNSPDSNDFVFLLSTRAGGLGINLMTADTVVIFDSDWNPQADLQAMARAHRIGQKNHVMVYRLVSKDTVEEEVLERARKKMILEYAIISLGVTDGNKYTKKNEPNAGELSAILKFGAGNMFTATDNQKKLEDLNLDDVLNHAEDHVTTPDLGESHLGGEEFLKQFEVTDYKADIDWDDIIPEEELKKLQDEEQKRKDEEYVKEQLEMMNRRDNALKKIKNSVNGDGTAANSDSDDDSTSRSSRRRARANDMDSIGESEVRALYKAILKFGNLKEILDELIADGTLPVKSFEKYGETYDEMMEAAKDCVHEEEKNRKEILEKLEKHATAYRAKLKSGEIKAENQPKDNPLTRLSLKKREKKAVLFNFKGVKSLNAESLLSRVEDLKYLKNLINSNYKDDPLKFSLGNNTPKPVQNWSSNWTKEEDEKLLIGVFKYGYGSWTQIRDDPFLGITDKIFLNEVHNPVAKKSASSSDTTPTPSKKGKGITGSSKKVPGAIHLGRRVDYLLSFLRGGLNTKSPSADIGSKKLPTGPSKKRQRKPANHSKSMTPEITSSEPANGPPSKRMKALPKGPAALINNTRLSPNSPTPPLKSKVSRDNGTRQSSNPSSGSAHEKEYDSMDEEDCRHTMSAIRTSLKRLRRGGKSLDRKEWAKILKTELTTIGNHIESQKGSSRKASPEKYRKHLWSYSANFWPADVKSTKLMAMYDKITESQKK

Consider `Cc1nc(CC(=O)N2CCC[C@H]2c2nc(C(C)C)no2)cs1`, for which the Percent Effect in experiment [1] was -6.79%; in experiment [2], -1.39%; in experiment [3] it was 0.72%; in experiment [4] it was -1.32%; with Trypanosoma cruzi it was 1.26%; in experiment [5], 3.09%. Besides, the Percent Effect is 7.19% in experiment [6]; -13.6% in the experiment listed under Homo sapiens; 3.16% in [7]; 5.13% in [8]; -0.504% in experiment [9].
On to `O=C(Nc1cccc(OCc2ccc(F)cc2)c1)C1COCCO1` (stereo unspecified), for which the Percent Effect in experiment [1] is -4.66%; in experiment [2] it was -8%; in [3], 0.674%; in experiment [4], -3.67%; in the experiment with Trypanosoma cruzi, -1.27%; in experiment [5], 1.04%. In addition, the Percent Effect is 14.3% in [6]; 5.69% in the experiment filed under Homo sapiens; -8.2% in [7]; -3.7% in experiment [8]; -0.73% in [9].
As for `CC(C)CC1SCC(=O)Nc2c1cnn2C(C)C` (stereo unspecified), the Percent Effect in experiment [1] is -3.15%; in experiment [2], 22.7%; in experiment [3], 1.11%; in [4], 2.31%; with Trypanosoma cruzi it was 4.71%; in experiment [5] it was -4.05%. Further, the Percent Effect was 16.3% in experiment [6]; 5.92% in the experiment listed under Homo sapiens; 7.41% in [7]; 20.5% in [8]; -5.98% in [9].
As for `Cc1ccccc1C(=O)NCc1ccc(N2CCNC(=O)C2)cc1`, the Percent Effect in [1] is 1.43%; in experiment [2], 5.41%; in experiment [3], -9.32%; in experiment [4], 6.76%; in the experiment on Trypanosoma cruzi, 1.16%; in [5], -14.8%. Besides, the Percent Effect in experiment [6] was 14.3%; in the experiment filed under Homo sapiens, -13.4%; in experiment [7], 15.3%; in [8], 17.1%; in experiment [9] it was -3.63%.
`Cc1nnc2n1CCN(CCS(=O)(=O)c1ccccc1)C2`: the Percent Effect in [1] is -2.96%; in experiment [2], 15.6%; in experiment [3], 2.16%; in [4], 8.34%; in the experiment with Trypanosoma cruzi, 1.69%; in experiment [5], -3.2%. Further, the Percent Effect in experiment [6] is -2.03%; in the experiment listed under Homo sapiens, 27.6%; in [7] it was 2.91%; in experiment [8], 14.6%; in experiment [9] it was -8%.
Regarding `Clc1ccccc1CN1CCc2nc(C3CCCCN3)ncc2C1` (stereo unspecified), the Percent Effect in [1] was -3.32%; in experiment [2] it was -8%; in experiment [3] it was 4.19%; in experiment [4], 5.09%; with Trypanosoma cruzi it was 8.46%; in experiment [5], -1.17%. The Percent Effect in experiment [6] was 5.55%; in the experiment filed under Homo sapiens it was -13.2%; in experiment [7], 5.32%; in experiment [8], 3.85%; in experiment [9], -2.09%.
As for `COc1nn(C)c2c1CCCN(C(=O)c1ccccc1)C2`, the Percent Effect in [1] was -4.93%; in experiment [2], 2.7%; in [3], -0.442%; in [4], -2.98%; in the experiment on Trypanosoma cruzi it was -1.76%; in experiment [5] it was -1.25%. Further, the Percent Effect was -1.27% in experiment [6]; 3.41% in the experiment listed under Homo sapiens; 4.95% in experiment [7]; 1.22% in experiment [8]; -2.72% in experiment [9].
For the compound `COc1cc(C)nc(N2CCN(C(=O)c3ccc(Cl)o3)CC2)n1`, the Percent Effect in [1] was -3.23%; in [2], 2.7%; in experiment [3], -4.07%; in experiment [4], -1.86%; with Trypanosoma cruzi, 2.17%; in experiment [5], -0.802%. For the same compound, the Percent Effect is -3.06% in [6]; -0.0966% in the experiment filed under Homo sapiens; 2.46% in [7]; 3.7% in experiment [8]; 1.52% in experiment [9].
Regarding `Cc1occc1C(=O)N1CCC2(CCCN(CC3CCC3)C2=O)C1` (stereo unspecified), the Percent Effect in experiment [1] is 0.601%; in [2], 1.39%; in experiment [3], -1.7%; in experiment [4] it was 8.02%; with Trypanosoma cruzi, 2.62%; in [5], 11%. Further, the Percent Effect in experiment [6] was 13.3%; in the experiment filed under Homo sapiens it was 13.6%; in [7], 6.32%; in experiment [8] it was 10.3%; in experiment [9] it was -2.8%.
`CN(Cc1cn2c(n1)CN(CC1CC1)CC2)Cc1ccco1`: the Percent Effect is -3.08% in [1]; 8% in experiment [2]; 16.6% in experiment [3]; 0.972% in experiment [4]; -3.35% in the experiment with Trypanosoma cruzi; 0.233% in experiment [5]. Besides, the Percent Effect in experiment [6] is 1.5%; in the experiment listed under Homo sapiens, 8.85%; in experiment [7], 7.45%; in [8], 8.97%; in experiment [9], -4.14%.
For `CC(C)(C)C(=O)NCCn1ccc(-c2ccncc2)n1`, the Percent Effect was -2.96% in experiment [1]; 2.74% in experiment [2]; -5.12% in experiment [3]; 4.58% in [4]; 3.33% in the experiment on Trypanosoma cruzi; 11.4% in experiment [5]. The Percent Effect was 9.23% in experiment [6]; 21.9% in the experiment listed under Homo sapiens; 1.07% in [7]; 2.5% in [8]; -2.64% in [9].
